PubChem BioAssay (NCATS)
“And” between values parts separate entries of the source, which are not always exact repeats. Equal values may be shown once. Inconclusive results are not listed. The source made the active and inactive calls. Unless noted, the call rests on the fitted dose curve; in most records, active means well fitted curve in the direction sought with a large enough effect; inconclusive means small, poorly fitted or top-dose-only effect, or another doubt; inactive means no such curve, though single readings can be large; an effect the other way counts as inactive or inconclusive.

Assays:
[1] = target: Cytochrome P450 2C9 (Homo sapiens) (UniProt P11712); assay: Cytochrome P450 family 2 subfamily C member 9 (CYP2C9) small molecule antagonists: luciferase biochemical (cell-free) qHTS assay (AID 1645842; active means well fitted curve in the direction sought with a large enough effect in the repeat runs; an effect the other way counts as inactive or inconclusive; further: nearly all actives have a fitted effect of over 55% in size)
Cytochrome P450 2C9 (Homo sapiens), sequence (P11712 whole entry, looked up): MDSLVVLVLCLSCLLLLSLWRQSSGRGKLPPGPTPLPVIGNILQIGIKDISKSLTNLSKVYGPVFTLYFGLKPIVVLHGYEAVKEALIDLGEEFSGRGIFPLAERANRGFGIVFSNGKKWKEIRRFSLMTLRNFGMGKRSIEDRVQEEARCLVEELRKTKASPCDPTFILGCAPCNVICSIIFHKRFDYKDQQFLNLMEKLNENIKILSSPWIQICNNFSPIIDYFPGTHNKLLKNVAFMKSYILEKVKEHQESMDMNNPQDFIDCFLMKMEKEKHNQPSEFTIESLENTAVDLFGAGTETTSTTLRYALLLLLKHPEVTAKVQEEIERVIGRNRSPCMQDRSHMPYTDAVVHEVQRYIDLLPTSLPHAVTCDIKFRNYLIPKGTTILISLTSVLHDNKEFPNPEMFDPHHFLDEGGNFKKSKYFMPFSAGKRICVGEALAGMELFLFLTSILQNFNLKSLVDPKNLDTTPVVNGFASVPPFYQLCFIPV
How it was run: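 Luminescence, after 20 min with luciferin detection reagent, reflected CYP2C9 turnover during a 1 h NADPH-driven reaction at 37C. Enzyme-substrate mix contained 0.4% bovine serum albumin and was preincubated with compound 10 min at room temperature.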

[2] = Primary qHTS for inhibitors of nuclear receptor binding SET domain protein 2 (NSD2) in an isogenic RCH-ACV NSD2 p.E1099K mutant (9B) (AID 1645876); further: nearly all actives have a fitted effect of over 70% in size
[3] = Primary qHTS for inhibitors of nuclear receptor binding SET domain protein 2 (NSD2) in an RCH-ACV wild type WT cells (2C) (AID 1645877); further: nearly all actives have a fitted effect of over 70% in size
Potency means the concentration at half of the fitted maximal effect.

Row | Structure (SMILES) | Potency [1] | Potency [2] | Potency [3]
1 | CCO[C@H]1CN(C2CCC(O)(c3ccc4c(c3)OCO4)CC2)C[C@@H]1NC(=O)CNC(=O)c1cccc(C(F)(F)F)c1 (stereo not given in full) | 12 µM (active) | inactive | 
2 | Cn1ncc(Cl)c1-c1cc(C(=O)NC(CN)Cc2ccc(F)c(F)c2)oc1Cl (stereo not given) | 8.49 µM (active) | 728 nM (active) and 833 nM (active) | 817 nM (active) and 742 nM (active)
3 | C=CC(=O)Nc1cc(-n2c(=O)ccc3cnc4ccc(-c5ccc(NS(C)(=O)=O)cc5)cc4c32)ccc1C | 1.51 µM (active) | 3.26 µM (active) | 3.66 µM (active)
4 | Cc1ccccc1C(C(=O)NC1CCCCC1)N(C(=O)Cn1cnc2ccccc21)c1cccc(F)c1 (stereo not given) | 16.9 µM (active) | 12.9 µM (active) | 23 µM (active)
5 | COc1ccc(CNc2nc(N(CCO)CCO)nc3c2ncn3C(C)C)cc1 | 3.79 µM (active) | 7.42 µM (active) | 5.25 µM (active)
6 | O=C(Nc1ccc(-c2ccnc(Nc3ccc(N4CCOCC4)cc3)n2)cc1)C1CCCN1 (stereo not given) | 2.13 µM (active) | 4.61 µM (active) | 4.11 µM (active)
7 | Nc1cccc(CNC(=O)c2ccc(Oc3ccc(OCc4cccc(F)c4)cc3)nc2)c1 | 9.52 µM (active) | 11.5 µM (active) | 
8 | N#CC(CCCN1CCN(/N=C/c2cccnc2)CC1)(c1ccccc1)c1ccccc1 | 7.56 µM (active) | inactive | inactive
9 | O=C(NCC1(N2CCN(c3ccccc3)CC2)CCOCC1)c1cccnc1Sc1ccccc1 | 3.79 µM (active) | inactive | inactive
10 | CCOc1nc(NC(=O)Cc2cc(OC)ccc2OC)cc(N)c1C#N | 0.301 µM (active) | inactive | inactive
11 | CCCc1cc(C)[nH]c(=O)c1CNC(=O)c1cc(-c2ccnc(N3CCN(C)CC3)c2)cc2c1cnn2C(C)C | 13.5 µM (active) | 12.9 µM (active) and 16.6 µM (active) | 9.16 µM (active) and 16.6 µM (active)
12 | COc1cc(-c2cn(C3CCc4c(F)cccc4N(CC(F)(F)F)C3=O)nn2)ccc1-n1cnc(C)c1 (stereo not given) | 12 µM (active) | 18.3 µM (active) | 
13 | COc1ccc(-c2csc(NC(=O)[C@H]3CCCCN3S(=O)(=O)c3ccc(C)cc3)n2)cc1 | 2.13 µM (active) | 18.3 µM (active) | 
14 | CC(C)CCNc1ncccc1C(=O)N1CCN(Cc2ccccc2)CC1 | 10.7 µM (active) | inactive | inactive
15 | O=C(Nc1ccc2[nH]nc(-c3ccncc3)c2c1)[C@@H]1CCN(CC(=O)N2CCN(c3ccc(-c4ncccn4)cc3)CC2)C1 | 6.74 µM (active) and 1.69 µM (active) | 9.16 µM (active) and 14.8 µM (active) | 10.3 µM (active) and 11.8 µM (active)
16 | CCN(c1cc(-c2ccc(CN3CCOCC3)cc2)cc(C(=O)NCc2c(C)cc(C)[nH]c2=O)c1C)C1CCOCC1 | 3.38 µM (active) | inactive | 
17 | CN(C)CC#CCCC(=O)C(O)(c1ccccc1)C1CCC1 (stereo not given) | 10.7 µM (active) | inactive | inactive
18 | O=C1C(Cc2ccc(O)cc2)N2C(=O)CCN(C(=O)NCc3ccccc3)C2CN1Cc1cccc2ccccc12 (stereo not given) | 10.7 µM (active) | 3.65 µM (active) | 5.15 µM (active)
19 | O=C(NCCN1CCN(c2cccc3c2OCCO3)CC1)c1ccc(F)cc1 | 19 µM (active) | inactive | inactive
20 | Fc1ccc(-n2cc(CCCCN3CCC4(CC3)OCc3ccccc34)c3ccccc32)cc1 | 2.39 µM (active) | 7.28 µM (active) | 6.49 µM (active)
21 | O=C(NS(=O)(=O)c1ccc(Br)s1)c1ccc(Cl)cc1Cl | 2.68 µM (active) | 10.3 µM (active) | 9.16 µM (active)
22 | COc1ccc(-c2ccc3c(N4CCOCC4C)nc(N4CCOCC4C)nc3n2)cc1CO (stereo not given) | 4.77 µM (active) | 0.0325 µM (active) | 0.0515 µM (active)
23 | COc1ccc(S(=O)(=O)Nc2cc(Cl)cc(Cl)c2OC)cc1N1CCNCC1 | 12 µM (active) | 20.5 µM (active) | 
24 | O=C(Nc1nc2ccc([N+](=O)[O-])cc2s1)C1CCCCC1 | 19 µM (active) | 20.5 µM (active) | 12.9 µM (active)
25 | O=C(Nc1ccc(-n2nc(C(F)(F)F)cc2C(F)(F)F)cc1)c1ccncc1F | 26.8 µM (active) | 20.5 µM (active) | 
26 | CC(C)NC(=O)COc1cccc(-c2nc(Nc3ccc4[nH]ncc4c3)c3ccccc3n2)c1 | 0.19 µM (active) | 7.42 µM (active) | 
